# Sampled rows, rich in hits. Any-hit rate of the full collection: about 11%.
# Pf growth 96h: Primary qHTS for delayed death inhibitors of the malarial parasite plastid, 96 hour incubation; P. falciparum luciferase reporter growth, 96 h; Potency, µM (series often up to 28.7 µM), for the others: at the top dose activity change, negative = inhibition, usual class: inhibitors; 320,000 compounds, 6.9% hits; AID 504834, 2011; also: % is scaled to controls: 0 for no effect and ±100 for the full control effect
#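 Erythrocytes infected with luciferase-expressing P. falciparum were dispensed at 2% hematocrit and 0.05% parasitemia (final), then incubated with compounds 96 hours at 37 C in 5% CO2. Luminescence after detection reagent addition reported growth.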
# AMA1 RON2 block: qHTS for Inhibitors of AMA1-RON; Towards Development of Antimalarial Drug Lead: Primary Screen; Plasmodium falciparum AMA1 (3D7) - RON2 peptide interaction; AlphaScreen AMA1-biotinylated RON2 peptide binding; Potency, µM (highest dose often 58.2 µM), inactives show top-dose activity change, negative = inhibition, actives largely listed as inhibitors; 360,000 compounds, 0.2% hits;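 also: 0% = vehicle wells and -100% = peptide control; nearly all actives have a fitted effect of over 45% in size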
#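 AMA1 (3D7) with his tag at 25 nM final met compounds first, then biotinylated RON2 peptide at 25 nM; detection used donor plus acceptor beads, 10 µg/mL apiece, read by AlphaScreen after 30 min at room temperature.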
# Sm TGR inh: qHTS Assay for the Inhibitors of Schistosoma Mansoni Peroxiredoxins; Schistosoma mansoni thioredoxin glutathione reductase (TGR), Q962Y6; Potency, µM (titrated, usually from 114 µM), inactives show at the top dose activity change, negative = inhibition, most hits filed as inhibitors; AID 485364, 2010; 360,000 compounds, 3% hits; purified TGR, DTNB reduction, TNB absorbance 405 nm; also: % is scaled to controls: 0 for no effect and ±100 for the full control effect; nearly all actives have a fitted effect of over 60% in size
#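 TGR 20 nM + NADPH 100 uM (dispensed conc.), cpd preinc 15 min RT; start with NADPH (500 uM addition) then DTNB (15 mM addition). Kinetic TNB absorbance, 405 nm filter. Four-parameter Hill fit across titration.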
# NS1 inh: qHTS Assay for Inhibitors of Influenza NS1 Protein Function; AID 2326, 2010; Potency, µM (top dose mostly 46.1 µM), inactives show at the highest dose activity, positive = more growth; 270,000 compounds, 0.4% hits; calls by dose curve; also: actives are rising curves; nearly all actives have a fitted effect of over 50% in size
#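 S. cerevisiae expressing influenza A NS1, grown in glucose, washed, then diluted 1:100 into pH 6.0 -URA galactose medium with 23 nl compound. Growth recovery read as OD600; NS1-free strain serves as control.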
# Pf growth 48h: Primary qHTS for delayed death inhibitors of the malarial parasite plastid, 48 hour incubation. P. falciparum luciferase growth in erythrocytes, 48 h. Potency, µM (highest dose often 28.7 µM), without a hit: at the highest dose activity change, negative = inhibition, most hits filed as inhibitors. 310,000 compounds, 5.9% hits. AID 504832, 2011; also: % is scaled to controls: 0 for no effect and ±100 for the full control effect
#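 First compound was added to culture medium, then infected red cells at 0.1% parasitemia and 2% hematocrit (final). After incubation at 37 C under 5% CO2, luciferase detection reagent was dispensed and light output recorded.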
# * = called active by the depositor; ? = inconclusive; / = no result given; ! = not confirmed by another sample; [ ] = another dose, or the depositor's remark. Unless noted, calls follow the shape of the dose curve; as a rule, active = well fitted curve in the direction sought with a large enough effect; inconclusive = small, poorly fitted or top-dose-only effect, or another doubt; inactive = no such curve, though single readings can be large; an effect the other way counts as inactive or inconclusive. Potency is read from the fitted curve at half-maximal effect.
SMILES,Pf growth 96h,AMA1 RON2 block,Sm TGR inh,NS1 inh,Pf growth 48h
CC1(C)CC(=O)C2=C(C1)O[C@@]1(CCCCN3C(=O)c4ccccc4C3=O)Cc3cc(C#N)ccc3C2O1,49.3%[5.75 µM],/,?,7.9%,1.51µM*
O=C(O)c1cc(S(=O)(=O)N2CCCCC2)ccc1N1CCOCC1,/,4.7%[11.6 µM],/,/,/
O=C(c1ccc(Cn2cc(Br)cn2)cc1)N1CCN(c2ccccc2)CC1,-0.7%[5.75 µM],-3.2%,-1.3%,-13.1%,-16.4%
Cc1nc(SCC(=O)NNC(=O)c2ccc(F)cc2)c2ccccc2n1,/,76.2%,/,/,/
N/C(=N\OC(=O)N1CCOCC1)c1ccc(Br)cc1,42.9%,3.7%,8.7%,4.9%,?
CN(CC(=O)Nc1ccccc1C(F)(F)F)C(=O)C1CCN(C(=O)c2ccc(Cl)cc2)CC1,-15.6%,-1.7%,-2.1%,/,-28.9%
O=c1c2ccccc2nc2sc(Nc3ccc(F)cc3)nn12,?,/,-3.6%,/,?
CC(C)n1ncc2c(C(=O)NCc3cccnc3)cc(C3CC3)nc21,?,30.0%,-5.6%,/,?
CCc1cc2c(-c3ccccc3)cc(=O)oc2cc1OCC(C)=O,13.1µM*,33.6%,-12.6%,-55.2%,-23.6%
COc1ccc(N/C=C\C(=O)c2ccc(C)cc2)cc1OC,?,-10.1%,-1.3%,-4.7%,38.4%
CC(=O)NC(c1ccc(Cl)cc1)c1ccc2cccnc2c1O (stereo not given),/,-19.4%,/,/,/
CN1CCN(C=Nc2nc3ccccc3nc2N2CCCC2)CC1,7.1%,-2.7%,31.6µM*,0.4%,-8.2%
Cc1cc(C(=O)OCC(=O)NC2(C#N)CCCCC2)c(C)o1,?,-6.0%,-22.8%,/,?
COc1ccc(/C=C/c2nc3ccccc3c(=O)n2-c2cccc(C(F)(F)F)c2)cc1,/,/,2.4%,/,/
CC1=NN(c2cccc(C(=O)O)c2)C(=O)/C1=C\C=C\c1ccco1,29.1%,0.1%,?,8.5%,16.9%
Cc1cc2c(c(=O)o1)C1O[C@](CCCCN3C(=O)c4ccccc4C3=O)(Cc3cc(C#N)ccc31)O2,?,/,-18.7%[22.9 µM],?,?
CCOc1ccc(OCC)c(NC(=O)CN2CCN(CC)CC2)c1,-14.3%,-1.9%,0.7%,-8.9%,-25.8%
CCc1noc(C)c1C(=O)Nc1cc(S(=O)(=O)N(CC)CC)ccc1N1CCOCC1,?,10.8%,-13.0%,/,?
CCOC(=O)C1CCN(c2nc3ccccc3nc2C(C#N)C(=O)OC(C)COC)CC1 (stereo not given),?,-10.0%,-1.2%,-2.4%,8.28µM*
COc1cc(C(=O)NC2CCCCC2)ccc1OCc1ccc(Cl)cc1Cl,17.1%,-0.4%,5.9%,6.5%,9.9%
CCOCCCNC(=O)c1ccc2nc(-c3ccc(OC)c(OC)c3)c(-c3ccc(OC)c(OC)c3)nc2c1,14.1%,2.3%,9.6%,-3.3%,3.7µM*
COc1ccc(CC(=O)N2CCc3cc(OC)c(OC)cc3C2)cc1,-2.3%,-0.6%,1.7%,-3.0%,6.0%
CCCS(=O)(=O)c1ncc(Cl)c(C(=O)N(Cc2ccccc2)Cc2ccco2)n1,/,/,5.01µM*,/,/
Cc1ccc(C(=O)NCCC2=CCCCC2)cc1S(=O)(=O)N1CCCCC1,4.65µM*,-4.1%,-16.8%,/,11.7µM*
Cc1ccc(Cn2cccc2/C=C2/C(=N)N3C=CSC3=NC2=O)cc1,6.57µM*,58.2%,-6.9%,6.1%,1.9%
SMILES,Pf growth 96h,AMA1 RON2 block,Sm TGR inh,NS1 inh,Pf growth 48h
O=C(CN1C(=O)c2ccc(Br)cc2C1=O)NCC1CCCO1 (stereo not given),48.2%,13.9%,9.0%,22.2%,6.8%
COc1ccccc1N1CCN(C(=O)c2nn(C)c3c2CS(=O)(=O)c2ccccc2-3)CC1,?,-7.7%,8.91µM*!,-0.7%,-16.1%
CCOC(=O)/C=C1\CN(CCC(C)C)S(=O)(=O)c2ccccc21,14.7µM*,8.9%,56.2µM*,0.3%,?
COCCn1c(SCC(=O)c2ccc(Cl)cc2)nnc1C(C)C,31.0%,-18.7%,39.8µM*,-6.6%,-10.0%
CC1=CC(C)(C)Nc2ccc(OC(=O)c3ccco3)cc21,9.28µM*,-18.3%,-20.1%,-57.4%,11.7µM*
O=c1oc2c3c4c(cc2s1)CCCN4CCC3,/,14.1µM*,?,-137.3%,/
CCN(CC)S(=O)(=O)c1ccc2oc(Nc3ccccc3)nc2c1,?,14.1%,2.3%,10.9%,12.2%
COc1ccc(OC)c(CN2CCN(C(=O)c3cccc4ccccc34)CC2)c1,7.4%,?,0.0%,-11.6%,-2.8%
O=C(CSc1ccccc1Cl)c1ccco1,37.0%,0.0%,44.7µM*,-2.8%,52.2%
Cc1ccc(OCCC(=O)OCC(=O)N2CCN(S(=O)(=O)c3ccc(Cl)cc3)CC2)cc1,8.6%,4.8%,-14.1%,/,71.4%
CC1(C(=O)N/N=C/c2ccc3c(c2)OCO3)CC1(Br)Br (stereo not given),5.22µM*,3.7%,2.8%,0.8%,11.2%
COc1nc(N)nc2nc[nH]c12,18.5%,-0.3%,-14.9%,3.0%,-6.3%
N#Cc1cn(Cc2cccc(Cl)c2)c2ccccc12,5.6%,38.9%,4.1%,-43.2%,9.28µM*
CCCCC(=O)N(C)c1c(C)nc2ccc(C(=O)N3CCN(S(=O)(=O)CC)CC3)cn12,/,-5.2%,/,/,/
CCOc1ccc(C(=O)NCC(=O)OCC(=O)Nc2nnc(-c3ccccc3)o2)cc1,?,94.9%,-5.0%,/,?
COc1ccc(C(=O)NC(=S)Nc2cc(C)ccn2)cc1[N+](=O)[O-],4.65µM*,63.5%,-7.1%,16.0%,30.5%
Cc1ccc(S(=O)(=O)N2CCN(C(=O)COc3ccc(Br)cc3)CC2)cc1,?,7.0%[11.6 µM],6.7%,/,13.1µM*
COc1ccc(-n2ncc3c(NC4CCCC4)ncnc32)cc1,/,/,-2.3%,/,/
CCCC(=O)NC(c1ccco1)c1cc([N+](=O)[O-])c2cccnc2c1O (stereo not given),14.7%,-25.0%,28.2µM*,/,?
CCC(C)(C)C1CCC(NC(=O)c2ccc(S(=O)(=O)N3CCOCC3)cc2)CC1 (stereo not given),14.7µM*,-1.0%,3.0%,/,10.4µM*
COCCNc1nc2nonc2nc1N1CCC(N(C)C)C1 (stereo not given),6.57µM*,3.8%,0.6%,7.7%,-17.5%
Cc1nc2ccccc2c(C)c1CC(=O)N(CC(C)C)c1c(N)n(Cc2ccccc2)c(=O)[nH]c1=O,11.7µM*,-11.4%,-2.8%,/,?
